APOBEC3G inh: inhibitors of human APOBEC3G DNA deaminase. recombinant A3G, ssDNA deamination FAM/TAMRA fluorescence. inhibition, % at 20 µM. 330,000 compounds, 0.28% hits;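 active = inhibition of at least 40% at 20 µM, with no more than 30% in the related APOBEC3A deaminase screen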
PHOSPHO1 inh: inhibitors of human PHOSPHO1 phosphatase | recombinant PHOSPHO1, absorbance phosphatase assay | inhibition, % at 13.3 µM | 290,000 compounds, 1.1% hits; in the data active = inhibition above about 60%
PABP FP inh: PABP-poly(A) binding inhibition | P11940 | PABP-poly(A) RNA binding, fluorescence polarization | calls only at 35 µM | 290,000 compounds, 1% hits;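 also: calls also rest on retests at 20 µM and on dose response follow-up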
eIF4H inh: inhibitors of RNA binding by human eIF4H | eIF4H fluorescence polarization binding assay | 290,000 compounds, 0.94% hits | AID 2012 | inhibition, % at 35 µM | Q15056;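 also: calls also rest on retests at 20 µM and on dose response follow-up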
MLLE-PAM2 inh: blocks PAM2 peptide binding to the PABP1 MLLE domain. 360,000 compounds, 0.36% hits. inhibition, % at 20 µM. P11940. AID 588489. GST-MLLE / FITC-PAM2 fluorescence polarization; in the data active = inhibition above about 35%, passing the limit was not always enough
A3A deaminase: blocks human APOBEC3A ssDNA deamination | P31941 | recombinant A3A, FAM/TAMRA ssDNA deamination fluorescence | inhibition, % at 20 µM | 330,000 compounds, 0.41% hits | AID 493011;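 active = at least 40% inhibition at 20 µM here, with at most 30% in a related deaminase screen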
Numbers stand for hits; 0 = inactive; - = not tested or not shown; + = active, no number. Sampled rows, rich in hits. Any-hit rate of the full collection: about 2.6%. Unless noted, no rule for the calls is given here.

SMILES	APOBEC3G inh	PHOSPHO1 inh	PABP FP inh	eIF4H inh	MLLE-PAM2 inh	A3A deaminase
C[n+]1cc[nH]c1SCC(=O)c1ccc(Cl)cc1	0	0	0	0	0	0
CCn1c(-c2cc(-c3ccc(C)c(C)c3)nc3ccccc23)n[nH]c1=S	0	0	0	0	-	0
CN1c2ccccc2C(C)(C)C12CCCC(=O)N2 (stereo unspecified)	0	86.6	0	0	0	0
C=CCn1c(O)c(N=NC(=O)OCC)c2ccccc21	0	0	0	+	0	0
C[N+]1(CCOS(=O)C23CC4CC(CC(C4)C2)C3)CCOCC1 (stereo unspecified)	0	81	-	-	0	0
CCn1c(=S)[nH]c2ccccc21	0	71.2	0	0	0	0
Cc1onc(-c2c(F)cccc2Cl)c1C(=O)NC(=S)NC1CCS(=O)(=O)C1 (stereo unspecified)	0	0	0	0	47	0
Cc1cc(C)cc(C(=O)NCC(=O)OC(C)C(=O)N(C)c2ccccc2)c1 (stereo unspecified)	0	0	0	0	0	0
CC(=O)Nc1ccc(S(=O)(=O)NCCSc2ccccn2)cc1	0	0	+	60	0	0
CC(C)OC(=O)C1OC1(C)c1ccccc1 (stereo unspecified)	-	-	-	-	0	-
COCc1cc(C)nc(N2CCN(c3ccccc3)CC2)c1C#N	0	0	0	0	0	0
O=S(=O)(c1ccc(Cl)cc1)N1CCSC1c1ccco1 (stereo unspecified)	0	68.2	0	0	0	0
Oc1[nH]c2ccccc2c1N=NC(=S)N1CCOCC1	0	0	0	0	0	0
CC(=O)c1ccc(OCCOc2ccc([N+](=O)[O-])cc2)cc1	0	0	0	0	0	0
O=C(Nc1cc(C(F)(F)F)ccc1N1CCOCC1)C1Cc2ccccc2CN1C(=O)c1ccco1 (stereo unspecified)	0	65.2	0	0	0	0
O=C(CC(=O)c1ccccc1)c1ccccc1	-	-	-	-	0	-
Cc1ccc(CN2CCN(Cc3cc(=O)c4ccccc4[nH]3)CC2CCO)o1 (stereo unspecified)	0	0	0	57.5	0	0
Cc1cccc(C)c1NC(=O)C[N+](C)(C)CC(O)COc1cccc2ccccc12 (stereo unspecified)	0	0	0	0	0	0
O=C(N/N=C/c1ccc([N+](=O)[O-])o1)c1cc(-c2cccc(Br)c2)nc2ccccc12	0	0	0	56	0	0
CN1CCN(C(=O)Nc2ccccc2)CC1	0	62.9	0	0	0	0
COCCN1C(=O)N[C@@H](c2ccccc2)[C@@H](C(=O)OC)[C@H]1C	0	-	-	-	0	0
O=C(CSc1nnc(-c2ccccc2)n1Cc1ccco1)Nc1ccc2c(c1)OCCO2	0	0	0	0	0	0
CN(CC(=O)Nc1ccccc1C(F)(F)F)C(=O)CSc1nnc(N)s1	0	-	-	-	0	0
CCCN(CC(=O)Nc1cc(C)on1)CC(=O)Nc1ccccc1C	0	-	-	-	0	0
CN(CCN(C)C(C)(C)C)C(=O)C(c1ccccc1)c1ccccc1	0	0	0	0	0	0
SMILES	APOBEC3G inh	PHOSPHO1 inh	PABP FP inh	eIF4H inh	MLLE-PAM2 inh	A3A deaminase
CSc1ncc(Cl)c(C(=O)Nc2ccc(NC(C)=O)cc2)n1	0	60	0	0	0	0
Cc1nnc(SCc2cc([N+](=O)[O-])cc3c2OCOC3)[nH]c1=O	0	0	0	0	0	0
O=C(O)CN1C(=O)/C(=C\c2cc(Br)ccc2OCc2ccc(Cl)cc2Cl)SC1=S	0	-	+	88	0	0
CCC(C(=O)NC1CC1)n1nc(C)c2c(C)n(-c3ccccc3)nc2c1=O (stereo unspecified)	0	65	0	0	0	0
COc1cccc(C(=O)C2CCCN(Cc3cccn3-c3cccnc3)C2)c1 (stereo unspecified)	0	0	+	0	0	0
COc1ccc(OCc2nnc(SCC(=O)Nc3ccccc3F)o2)cc1	0	0	0	0	0	0
CN1CCCN(S(=O)(=O)c2ccc(O)c(C(=O)O)c2)CC1	0	0	0	0	0	0
FC(F)(F)c1cc(Oc2ccc(Cl)cc2)nc(-c2ccccn2)n1	0	73	0	0	0	0
CN(C)CCCn1c2c(c(SCC(=O)Nc3cccc4ccccc34)nc1=O)CCCC2	0	-	-	-	0	0
C[C@@H]1[C@H]2[C@@H](O[C@@H]3O[C@H](CO)[C@@H](O)[C@H](O)[C@H]3O)OC=C(C(=O)O)[C@H]2C[C@@H]1O	0	-	-	-	0	0
Cc1ccc(N(Cc2cc3ccc(C)cc3[nH]c2=O)S(=O)(=O)c2ccccc2)cc1	0	0	0	0	0	0
NNC(=S)NCc1ccc2c(c1)OCO2	0	0	0	0	0	0
Cn1c(CCNC(=O)OC(C)(C)C)n[nH]c1=S	0	79	0	0	0	0
